Screening results as filed in PubChem BioAssay.
ATG4B inh = blocks human ATG4B protease cleavage of LC3 substrate; Q9Y4P1; ATG4B cleavage of LC3-PLA2, NBD-HPC fluorescence, 1 h; inhibition, % at 8.33 µM; 340,000 compounds, 0.51% hits; AID 504462; in the data active = inhibition above about 40%
Target sequence (Q9Y4P1 whole entry, looked up): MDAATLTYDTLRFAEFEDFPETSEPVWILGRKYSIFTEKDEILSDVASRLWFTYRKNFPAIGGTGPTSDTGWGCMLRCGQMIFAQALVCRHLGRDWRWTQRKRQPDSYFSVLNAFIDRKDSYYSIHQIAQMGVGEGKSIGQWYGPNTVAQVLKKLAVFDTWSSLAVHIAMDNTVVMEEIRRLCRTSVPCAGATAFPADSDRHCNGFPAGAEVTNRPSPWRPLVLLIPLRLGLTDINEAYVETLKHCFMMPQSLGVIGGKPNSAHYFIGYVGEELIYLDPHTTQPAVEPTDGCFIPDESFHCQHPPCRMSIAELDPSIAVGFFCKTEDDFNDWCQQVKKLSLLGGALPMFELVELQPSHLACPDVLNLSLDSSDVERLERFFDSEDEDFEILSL
DAGLB inhibitor = blocks human DAGLB lipase activity; Q8NCG7; HEK293T DAGLB membrane lysate, EnzChek fluorogenic substrate; inhibition, % at 5.17 µM; 340,000 compounds, 0.059% hits; AID 504411; in the data active = inhibition above about 34%;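 note: 0% = enzyme with vehicle and 100% = wells lacking enzyme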
pPAFAH inh = inhibitors of human plasma PAF acetylhydrolase (pPAFAH). 330,000 compounds, 1.5% hits. recombinant pPAFAH, FP-rhodamine probe fluorescence polarization. Q13093. inhibition, % at 3.39 µM;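 active = inhibition above the mean inhibition across the screen plus 3 SD, cut at about 25% in these data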;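 note: inhibitors block binding of the rhodamine activity-based probe so polarization drops; 0% = enzyme with DMSO and 100% = wells lacking pPAFAH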
PAFAH1B2 FP inh = PAFAH1B2 (human) inhibition; inhibition, % at 3.39 µM; 340,000 compounds, 1.2% hits; AID 492953; recombinant PAFAH1B2, FP-rhodamine activity probe, fluorescence polarization; P68402;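 active = inhibition above the mean of all tested compounds plus 3 SD, cut at about 24% in these data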;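 note: 0% = enzyme with DMSO and 100% = wells lacking PAFAH1B2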
Target sequence (P68402 whole entry, looked up): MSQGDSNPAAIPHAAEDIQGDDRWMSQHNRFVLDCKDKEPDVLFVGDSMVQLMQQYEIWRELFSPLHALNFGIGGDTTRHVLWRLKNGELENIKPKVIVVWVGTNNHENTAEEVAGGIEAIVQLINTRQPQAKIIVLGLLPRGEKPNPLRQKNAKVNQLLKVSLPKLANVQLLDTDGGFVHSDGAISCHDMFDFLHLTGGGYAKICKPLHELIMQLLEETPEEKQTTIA
PAFAH1B3 inh = inhibitors of human PAFAH1B3 | inhibition, % at 3.39 µM | 340,000 compounds, 0.28% hits | Q15102 | recombinant PAFAH1B3, FP-rhodamine probe, fluorescence polarization;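 active = inhibition above the screen-wide average of all tested compounds plus 3 SD, cut at about 25% in these data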;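 note: 0% = enzyme with DMSO only and 100% = wells lacking PAFAH1B3 protein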
PAFAH2 FP inh = PAFAH2 (human) inhibition | Q99487 | 340,000 compounds, 0.99% hits | inhibition, % at 3.39 µM | recombinant PAFAH2, FP-rhodamine activity probe, fluorescence polarization | AID 492956;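 active = inhibition above the mean over all tested compounds plus 3 SD, cut at about 30% in these data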;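 note: inhibitors block probe labeling of enzyme so polarization drops; 0% = enzyme with DMSO and 100% = wells lacking PAFAH2 protein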
PAFAH2 FP conf = PAFAH2 (human) inhibition, confirmed; shares compounds with PAFAH2 FP inh; recombinant PAFAH2, FP-rhodamine activity probe, fluorescence polarization; inhibition, % at 3.39 µM; 2,300 compounds, 65% hits;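 active = mean inhibition over three repeats above a set limit taken from the earlier primary screen, cut at about 30% in these data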;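 note: inhibitor blocks binding of rhodamine activity probe so polarization falls; 0% = enzyme with DMSO and 100% = wells lacking PAFAH2 protein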
Active calls of the source: *; . = no result shown. Only some compounds are listed: those with a hit (about 3% of all), similar ones and a draw of the others.

SMILES | ATG4B inh | DAGLB inhibitor | pPAFAH inh | PAFAH1B2 FP inh | PAFAH1B3 inh | PAFAH2 FP inh | PAFAH2 FP conf
Cc1nn(-c2ccccc2)c(C)c1/C=C/C(=O)OC(C)C(=O)Nc1ncc(Cl)cc1Cl (stereo not drawn) | -5 | 0 | 10 | 4 | 3 | -3 | .
COc1ccc(N2CCN(CCCNC(=O)C(=O)c3c(C)[nH]c4ccccc34)CC2)cc1 | 1 | 0 | 2 | 1 | 1 | 0 | .
CCOc1ccc(C(=O)N[C@H](C(=O)N2CCN(c3ncccn3)CC2)C(C)C)cc1 | . | -12 | . | . | . | . | .
Fc1ccc(Nc2ccc3ccccc3n2)c(F)c1 | -1 | -5 | 4 | 5 | 3 | 0 | .
CCCCOC(=O)n1c(=O)oc2ccc(S(=O)(=O)N3CCCCC3)cc21 | 4 | 1 | 12 | 8 | 8 | 66* | 61*
COc1ccccc1/C=C/C(=O)OCC(=O)NCc1ccc2c(c1)OCO2 | -9 | -7 | 14 | 5 | 6 | 51* | 33*
CCCC1OC23CCCCC2C(C#N)(C(=N)O3)C1(C#N)C#N (stereo not drawn) | -6 | -1 | 13 | 15 | 21 | 30* | 0
CC(C)CNC(=O)COC(=O)c1ccc(F)cc1Cl | -15 | -1 | 13 | 4 | -3 | 35* | 19
Cc1ccc(-c2nc3ccccc3c(=O)o2)cc1 | 0 | -1 | -8 | -2 | 4 | 81* | 73*
c1ccc(COc2ccc(OCCN3CCCCC3)cc2)cc1 | -1 | -2 | 1 | -2 | 4 | -1 | .
CCCSC1=N/C(=C\c2ccc([N+](=O)[O-])o2)C(=O)S1 | 15 | 5 | . | 7 | 17 | 40* | 20
COc1ccc(C(Nc2ccc(S(=O)(=O)NCC3CCCO3)cc2)C(=O)NC(C)(C)C)cc1OC (stereo not drawn) | -6 | 2 | 0 | -1 | -3 | -1 | .
COc1cnc(SC)nc1Nc1ccc(C#N)cc1 | -5 | -2 | 1 | 8 | 12 | 4 | .
CCN(CC)S(=O)(=O)c1cccc(NC(=O)COC(=O)c2cccs2)c1 | -7 | -4 | 10 | 4 | 6 | 61* | 46*
CC(C)C(=O)N(c1ccc2oc(=O)sc2c1)S(=O)(=O)c1cccs1 | -5 | 15 | 8 | 1 | 9 | 44* | 42*
Cc1nc2nc3c(c(=O)n2[nH]1)CCC3 | -2 | -1 | -3 | 1 | 0 | 2 | .
Cc1cccc(NC(=O)CNC(=O)c2ccc(-n3cncn3)c([N+](=O)[O-])c2)c1C | -2 | 1 | -2 | -4 | 5 | 38* | -3
Cc1ccc(S(=O)(=O)Nc2ccc3c(c2)n(C)c(=O)n3C)c(C)c1 | 3 | -1 | -6 | 4 | 3 | 8 | .
COc1cccc(CCC2C(=O)CCCC2=O)c1 | -2 | 1 | . | 5 | 7 | 7 | .
O=C(COC(=O)c1c[nH]c2ccccc12)NC1CCCC1 | -3 | 3 | 14 | 5 | 10 | 72* | 68*
COC(=O)c1c(C)[nH]c(C(=O)C(C)OC(=O)c2c(C)noc2C)c1C (stereo not drawn) | -2 | 1 | -6 | 1 | 4 | 6 | .
Cc1noc(C)c1COc1ccc(C(=O)OCC(=O)Nc2cccc(S(=O)(=O)N3CCOCC3)c2)cc1 | -13 | -2 | 8 | 1 | -1 | 72* | 65*
O=C(CSc1cccc[n+]1[O-])C12CC3CC(CC(C3)C1)C2 | -3 | 0 | 7 | 6 | 4 | 48* | 46*
COc1ccc(/C=C/C(=O)OCC(=O)c2ccccc2F)cc1 | -6 | -5 | 6 | 3 | 6 | 29 | .
COc1ccc(/C=C/C(=O)OCC(=O)Nc2ncc(Cl)cc2Cl)cc1 | 0 | -1 | 11 | 0 | -2 | 37* | 43*
SMILES | ATG4B inh | DAGLB inhibitor | pPAFAH inh | PAFAH1B2 FP inh | PAFAH1B3 inh | PAFAH2 FP inh | PAFAH2 FP conf
CC(=O)c1c(C)[nH]c(C(=O)OCC(=O)Nc2ccc(Cl)c(S(=O)(=O)N(C)C)c2)c1C | -15 | 3 | -2 | -3 | 0 | 71* | 61*
O=C(CNCC1CCCO1)Nc1ccccc1N1CCOCC1 (stereo not drawn) | -8 | 1 | 5 | 1 | 6 | 3 | .
Cc1ccc(S(=O)(=O)N2CCCCC2)cc1NC(=O)CNc1ccc(C(F)(F)F)cc1 | -16 | -3 | 5 | 3 | -6 | 17 | .
CCOc1ccc(S(=O)(=O)N(CC)CC(=O)NC2CCS(=O)(=O)C2)cc1 (stereo not drawn) | 4 | -3 | 2 | -1 | -6 | 0 | .
COc1ccc(OC)c(/C=C2\SC(=S)N(C(C(=O)O)c3ccccc3)C2=O)c1 (stereo not drawn) | 25 | 4 | 4 | 0 | 6 | 32* | 15
CC(=O)N1CCN(S(=O)(=O)c2cccc(C(=O)OCC(=O)NC(=O)c3cccn3C)c2)CC1 | -10 | -2 | 11 | 4 | 4 | 35* | 32*
O=C(COC(=O)c1c[nH]c2ccccc12)NCc1ccccc1 | . | -4 | . | . | . | . | .
C=CCNC(=O)c1onc(CSc2ccccc2CC)c1C(=O)O | -5 | 8 | 3 | 11 | 3 | 49* | 36*
COc1cccc(NC(=O)COC(=O)c2ccccc2C(=O)N2CCN(c3ccccc3)CC2)c1 | -3 | -2 | 7 | 2 | -7 | 54* | 54*
O=c1oc(-c2ccccc2NS(=O)(=O)c2ccc3ccccc3c2)nc2ccccc12 | 10 | 11 | -6 | 4 | -20 | 36* | 40*
CC1=C(O)C(=O)OC1c1c(Cl)cccc1Cl (stereo not drawn) | -3 | -3 | 6 | -2 | 2 | 1 | .
CCCOc1ccc(C(=O)O)cc1 | -2 | 0 | 1 | 10 | 5 | 6 | .
COc1ccc([C@H]2CC(=O)C=C(c3ccc(C(=O)O)cc3)C2)cc1OC | 2 | 1 | 0 | 5 | 5 | 2 | .
O=C1/C(=C\c2ccccn2)SC(=S)N1Nc1ncc(C(F)(F)F)cc1Cl | 6 | 3 | -5 | 10 | 12 | 34* | 26
CC(NC(=O)COC(=O)/C=C/c1ccc2c(c1)OCO2)c1ccccc1 (stereo not drawn) | 1 | -2 | 1 | 7 | 1 | 47* | 38*
CCOc1ccc(OCCC(=O)N(CC)CC(=O)Nc2c(F)cccc2F)cc1 | -4 | -5 | 0 | 2 | 9 | 0 | .
O=C(CN1CCCC1)NCC1(c2ccccc2)CCOCC1 | -4 | -2 | 2 | -3 | 6 | -3 | .
O=C(COC(=O)c1ccco1)Nc1cccc(Br)c1 | 1 | 0 | 4 | -3 | 6 | 91* | 68*
O=[N+]([O-])c1cc(Br)c(O)c(/C=N/Nc2nnnn2-c2cccc3ccccc23)c1 | 17 | 20 | 34* | 18 | 21 | 35* | 24
C=CCNC(=O)COC(=O)/C=C/c1cccs1 | 0 | 2 | -2 | 1 | 6 | 49* | 26
CS(=O)(=O)Nc1cccc(-c2cnc3ccccc3n2)c1 | -4 | -3 | 5 | 2 | 2 | 2 | .
